Drawing on PubChem BioAssay (NCI), this text covers growth for nine compounds.

Among the test systems are HCT-15 colon; HT29 colon; SNB-75 CNS; SNB-19 CNS; PC-3 prostate; SK-MEL-5 melanoma; UACC-62 melanoma; SK-MEL-28 melanoma; SK-MEL-2 melanoma; SN12C renal; UO-31 renal; TK-10 renal; ACHN renal; CAKI-1 renal; A498 renal; CCRF-CEM leukemia; MOLT-4 leukemia; U251 CNS; LOX IMVI melanoma; EKVX NSCLC.
Common to all, as to experiment: NCI-60 one-dose screen, 48 h (100 = growth as untreated, 0 = no growth, -100 = all killed)
Common to all, as to details: 10 µM unless noted

Compounds without any hit were thinned out: in the full panel of roughly 83,000, 20% have a hit.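 The endpoint reported here, percent growth, reads 100 for growth as untreated, 0 for no net growth and -100 for all cells dead.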 Unmarked numbers belong to inactive results. Activity calls are given as the source filed them. Rule for the calls: active = growth percent below 10; inactive = the rest.

For the compound `O=c1ncc(-c2ccc(C(F)(F)F)cc2)c(NC2CCCCCC2)[nH]1`, the growth in the experiment on HCT-15 colon was 103%; in the experiment with HT29 colon, 56.5%; in the experiment on SNB-75 CNS, 87%; with SNB-19 CNS, 54.9%; with PC-3 prostate it was 25.7%; in the experiment with SK-MEL-5 melanoma, 20.9%. Besides, the growth with UACC-62 melanoma was 29.6%; in the experiment on SK-MEL-28 melanoma, 49.3%; in the experiment with SK-MEL-2 melanoma, 50.9%; in the experiment with SN12C renal it was 45.9%; with UO-31 renal, 52.3%; in the experiment with TK-10 renal it was 65.1%. Further, the growth in the experiment on ACHN renal was 24.4%; in the experiment on CAKI-1 renal, 93%; in the experiment with A498 renal, 84.4%; in the experiment on CCRF-CEM leukemia, 46.4%; in the experiment on MOLT-4 leukemia, 77.7%.

Regarding `Nc1nc(Nc2ccccc2SSc2ccccc2Nc2nc(N)nc(C(Cl)(Cl)Cl)n2)nc(C(Cl)(Cl)Cl)n1`, the growth in the experiment with HCT-15 colon is 41%; in the experiment with HT29 colon it was 97.4%; with SNB-19 CNS it was 70.2%; in the experiment on U251 CNS it was 32.1%; with PC-3 prostate, 44.3%; in the experiment on SK-MEL-5 melanoma, 50.9%. For the same compound, the growth in the experiment with UACC-62 melanoma is 70%; in the experiment on LOX IMVI melanoma, -24.3% (active); with SK-MEL-28 melanoma, 89.2%; with SK-MEL-2 melanoma, 72.3%; in the experiment on EKVX NSCLC it was 67.5%; in the experiment on SN12C renal, 19.3%. In addition, the growth with UO-31 renal is -38.5% (active); in the experiment on TK-10 renal it was 116%; with ACHN renal, -25.3% (active); in the experiment with CAKI-1 renal, 52.2%; in the experiment on CCRF-CEM leukemia, 45.5%; in the experiment with MOLT-4 leukemia, 46.7%.

Take `O=C(Nc1cccc(Cl)c1)Nc1cccc(Cl)c1`: the growth in the experiment with HCT-15 colon was 60.9%; with HT29 colon it was 82.1%; in the experiment on SNB-75 CNS, 94.7%; in the experiment on PC-3 prostate, 26.8%; in the experiment on SK-MEL-5 melanoma, 79.2%; with UACC-62 melanoma, 43.7%. In addition, the growth was 95% in the experiment on SK-MEL-28 melanoma; 114% in the experiment on SK-MEL-2 melanoma; 72.5% with EKVX NSCLC; 85.2% with SN12C renal; 72.7% in the experiment on UO-31 renal; 74.3% in the experiment with TK-10 renal. For the same compound, the growth was 59.2% with ACHN renal; 78.2% in the experiment with CAKI-1 renal; 59.5% with A498 renal; 38.8% with CCRF-CEM leukemia; 51.6% in the experiment with MOLT-4 leukemia.

With `O=[N+]([O-])c1ccc2[nH]cc(-c3c4ccccc4cc4[nH]c5ccc([N+](=O)[O-])cc5c34)c2c1`, the growth in the experiment on HCT-15 colon is 19.9%; in the experiment with HT29 colon, 13.4%; in the experiment with SNB-75 CNS, 16.6%; with SNB-19 CNS, 47.6%; in the experiment on PC-3 prostate it was 17.2%; in the experiment with SK-MEL-5 melanoma, 23.2%. In addition, the growth with UACC-62 melanoma was 28.6%; with SK-MEL-28 melanoma, 28.1%; with SK-MEL-2 melanoma it was 2.23% (active); with EKVX NSCLC, 39.4%; in the experiment with SN12C renal, 36.7%; with UO-31 renal, 13.2%. For the same compound, the growth with TK-10 renal is 58.7%; in the experiment with ACHN renal, 15.4%; in the experiment with CAKI-1 renal, 25.3%; in the experiment on CCRF-CEM leukemia, 7.25% (active); in the experiment on MOLT-4 leukemia, 6.8% (active).

For `COc1cccc(/C=C2\Cc3ccccc3C2=O)c1`, the growth was 100% in the experiment with HCT-15 colon; 100% in the experiment on HT29 colon; 104% with SNB-75 CNS; 94.2% in the experiment with SNB-19 CNS; 87.5% with PC-3 prostate; 100% with SK-MEL-5 melanoma. The growth was 98.9% in the experiment on UACC-62 melanoma; 113% in the experiment with SK-MEL-28 melanoma; 98.8% with SN12C renal; 90.7% in the experiment with UO-31 renal; 103% with TK-10 renal; 104% in the experiment on ACHN renal. In addition, the growth with CAKI-1 renal was 96.9%; in the experiment on MOLT-4 leukemia it was 93.3%.

For the compound `O=C1/C(=C/c2cccc(Cl)c2)CCc2ccccc21`, the growth was 93.7% in the experiment on HCT-15 colon; 91.2% in the experiment with HT29 colon; 72.5% in the experiment with SNB-75 CNS; 87.1% in the experiment with SNB-19 CNS; 89.7% in the experiment with PC-3 prostate; 101% in the experiment with SK-MEL-5 melanoma. Moreover, the growth with UACC-62 melanoma is 97.7%; in the experiment on SK-MEL-28 melanoma it was 106%; in the experiment with SN12C renal, 95.9%; in the experiment with UO-31 renal, 76.1%; in the experiment on TK-10 renal, 85.9%; in the experiment on ACHN renal, 103%. The figures for the growth with CAKI-1 renal and in the experiment on MOLT-4 leukemia were 76.9% and 83.3%, respectively.

For the compound `O=[N+]([O-])c1ccc(NS(=O)(=O)c2ccc(Cl)c(Cl)c2)cc1`, the growth in the experiment on HCT-15 colon was 88.7%; in the experiment on HT29 colon it was 102%; in the experiment on SNB-75 CNS, 86.7%; in the experiment with SNB-19 CNS, 70.1%; in the experiment on PC-3 prostate, 66.5%; with SK-MEL-5 melanoma it was 40.2%. The growth was 38.8% in the experiment with UACC-62 melanoma; 93.3% in the experiment with LOX IMVI melanoma; 78.4% with SK-MEL-28 melanoma; 60.9% in the experiment with SN12C renal; 70% with UO-31 renal; 94.3% in the experiment with TK-10 renal. Moreover, the growth in the experiment with ACHN renal was 94%; in the experiment on CAKI-1 renal it was 65.2%; with A498 renal, 55.9%; in the experiment on MOLT-4 leukemia, 81.3%.

Regarding `COc1cc(C(=O)c2cc3c(cc2C)OCO3)cc(OC)c1OC`, the growth with HCT-15 colon is 19.6%; in the experiment with HT29 colon it was 3.84% (active); with SNB-75 CNS, 22.7%; in the experiment with SNB-19 CNS, 50.7%; with PC-3 prostate, 18.1%; in the experiment with SK-MEL-5 melanoma, 0.803% (active). Further, the growth in the experiment with UACC-62 melanoma was 32.7%; with SK-MEL-28 melanoma, 46.6%; in the experiment with SN12C renal, 32.4%; with UO-31 renal it was 44.8%; in the experiment on TK-10 renal, 62.8%; in the experiment on ACHN renal, 36.3%. Moreover, the growth with CAKI-1 renal was 13.5%; in the experiment on MOLT-4 leukemia, 23.1%.

Take `O=C1C2C(C(=O)N1CC[Se][Se]CCN1C(=O)C3C(C1=O)[C@H]1C=C[C@@H]3C1)[C@H]1C=C[C@@H]2C1` (stereo not given in full): the growth in the experiment with HCT-15 colon is 1.11% (active); in the experiment with HT29 colon it was -8.38% (active); in the experiment with SNB-19 CNS, -55.5% (active); in the experiment on U251 CNS it was -90.5% (active); in the experiment on PC-3 prostate, -12.8% (active); in the experiment on SK-MEL-5 melanoma, -53.9% (active). The growth is -60.8% (active) in the experiment with UACC-62 melanoma; -26% (active) in the experiment on LOX IMVI melanoma; -3.71% (active) in the experiment with SK-MEL-28 melanoma; -53.3% (active) in the experiment with SK-MEL-2 melanoma; -56% (active) in the experiment with EKVX NSCLC; 3.39% (active) with SN12C renal. Moreover, the growth in the experiment on UO-31 renal is -84.4% (active); in the experiment with TK-10 renal, -70.2% (active); in the experiment with ACHN renal, -52.2% (active); in the experiment on CAKI-1 renal, -87.7% (active); with CCRF-CEM leukemia, 2.3% (active); in the experiment with MOLT-4 leukemia it was 1.28% (active).
